Assay results taken from publication PMC5540273 (PLoS ONE, 2017).

Experiments:
Conditions in all cases: concentration: 1 μM, replicates: in singlicate; n = 1
[1] = test system: TYK2(JH2domain-pseudokinase)
TYRO3 = test system: TYRO3
ULK1 = test system: ULK1
ULK2 = test system: ULK2
ULK3 = test system: ULK3
VEGFR2 = test system: T1, VEGFR2
T1 construct: gene KDR

VPS34 = test system: T2, VPS34
T2 construct: gene PIK3C3

VRK2 = test system: VRK2
WEE1 = test system: WEE1
WEE2 = test system: WEE2
WNK1 = test system: WNK1
WNK2 = test system: WNK2
WNK3 = test system: WNK3
WNK4 = test system: WNK4
YANK1 = test system: T3, YANK1
T3 construct: gene STK32A

YANK2 = test system: T4, YANK2
T4 construct: gene STK32B

YANK3 = test system: T5, YANK3
T5 construct: gene STK32C

YES = test system: T6, YES
T6 construct: gene YES1

YSK1 = test system: T7, YSK1
T7 construct: gene STK25

YSK4 = test system: T8, YSK4
T8 construct: gene MAP3K19
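Further: KINOMEscan kinase panel screen.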

Structure (SMILES) | %Inh [1] [%] | %Inh (TYRO3) [%] | %Inh (ULK1) [%] | %Inh (ULK2) [%] | %Inh (ULK3) [%] | %Inh (VEGFR2) [%] | %Inh (VPS34) [%] | %Inh (VRK2) [%] | %Inh (WEE1) [%] | %Inh (WEE2) [%] | %Inh (WNK1) [%] | %Inh (WNK2) [%] | %Inh (WNK3) [%] | %Inh (WNK4) [%] | %Inh (YANK1) [%] | %Inh (YANK2) [%] | %Inh (YANK3) [%] | %Inh (YES) [%] | %Inh (YSK1) [%] | %Inh (YSK4) [%]
COC(=O)Nc1nc2cc(Oc3ccc(NC(=O)Nc4cccc(SC)c4)cc3)ccc2[nH]1.Cl [GW697999] | 20 | 0 | 14 | 0 | 21 | 77 | 18 | 26 | 28 | 11 | 0 | 3 | 29 | 27 | 14 | 0 | 0 | 29 | 3 | 85
COc1cc(Nc2nccc(N3CCC(NC(=O)Nc4ccc5c(c4)OCO5)C3)n2)cc(OC)c1OC (stereo not drawn) [GSK1379766] | 52 | 0 | 14 | 14 | 86 | 7 | 0 | 0 | 0 | 0 | 11 | 11 | 46 | 5 | 0 | 0 | 6 | 7 | 0 | 45
CN(C)CCOc1ccc(-c2cc(-c3ccc(Cl)c(O)c3)c(-c3ccncc3)[nH]2)cc1.Cl.Cl [SB-684387] | 18 | 6 | 6 | 8 | 14 | 21 | 16 | 45 | 7 | 0 | 11 | 21 | 47 | 33 | 26 | 28 | 0 | 55 | 13 | 27
CC(C)c1nc(-c2ccc(F)c(NS(=O)(=O)c3c(F)cccc3F)c2)c(-c2ccnc(Nc3ccc(N4CCOCC4)nc3)n2)s1 [GSK1804250] | 0 | 86 | 9 | 19 | 50 | 47 | 0 | 11 | 5 | 16 | 7 | 0 | 0 | 31 | 42 | 71 | 15 | 99.2 | 32 | 40
Cc1ccc(NC(=O)c2ccnc(N3CCCCC3)c2)cc1-c1ccc(C(=O)NCC2CC2)cc1 [GW775610] | 0 | 0 | 0 | 0 | 0 | 0 | 0 | 100 | 0 | 37 | 0 | 9 | 0 | 0 | 0 | 10 | 0 | 0 | 0 | 0
Cl.O=C(Nc1ccc(Oc2ccc3[nH]c(NC(=O)c4ccco4)nc3c2)cc1)Nc1cc(C(F)(F)F)ccc1F [GW683134] | 24 | 42 | 24 | 0 | 32 | 78 | 0 | 15 | 0 | 0 | 2 | 0 | 14 | 9 | 2 | 0 | 14 | 61 | 0 | 92.9
COc1ccc(C2=C(Nc3cccc(O)c3)C(=O)NC2=O)cc1 [SB-390766] | 46 | 0 | 26 | 0 | 25 | 0 | 0 | 0 | 90 | 6 | 16 | 99.7 | 34 | 87 | 0 | 0 | 17 | 0 | 0 | 44
Cl.Cl.NC(CNC(=O)c1cc(Br)c(-c2ccnc3[nH]ccc23)s1)c1ccccc1 (stereo not drawn) [GSK1322949] | 38 | 0 | 49 | 0 | 8 | 30 | 59 | 67 | 18 | 0 | 1 | 0 | 24 | 20 | 22 | 0 | 0 | 2 | 28 | 94.8
COc1ccc(C)c(Nc2ccnc(Nc3ccc(-c4cnc[nH]4)cc3)n2)c1.Cl [GW784041] | 0 | 44 | 0 | 0 | 6 | 0 | 54 | 0 | 0 | 8 | 0 | 0 | 0 | 0 | 0 | 0 | 0 | 29 | 0 | 7
O=C(Nc1n[nH]c2nc(-c3cccc(O)c3)ccc12)C1CC1 [SB-711805] | 0 | 0 | 0 | 10 | 7 | 16 | 23 | 0 | 0 | 0 | 28 | 26 | 0 | 63 | 4 | 0 | 0 | 0 | 0 | 90.9
Nc1ncc(-c2ccc3nccc(-c4ccncc4)c3c2)cc1S(=O)(=O)N1CCCCC1 [GSK1693850] | 12 | 0 | 0 | 0 | 10 | 18 | 95.5 | 2 | 0 | 0 | 1 | 4 | 13 | 64 | 5 | 0 | 0 | 10 | 13 | 69
CN(c1ccc(NC(=O)Nc2cccc(Cl)c2)cc1)c1ccnc(N)n1.Cl [GW830707] | 0 | 0 | 5 | 17 | 0 | 97.4 | 0 | 0 | 4 | 0 | 28 | 12 | 38 | 5 | 0 | 16 | 29 | 0 | 0 | 67
CN(c1ccc2c(c1)nc(NCc1ccccc1)n2C)c1ccnc(Nc2ccc(CS(C)(=O)=O)cc2)n1.Cl [GW811603] | 0 | 0 | 0 | 16 | 9 | 99.5 | 40 | 100 | 0 | 29 | 0 | 2 | 11 | 0 | 0 | 0 | 0 | 0 | 0 | 97.3
CC(C)(C)c1ccc(C(=O)Nc2cn3cc(-n4ccnc4)ccc3n2)cc1 | 11 | 0 | 0 | 14 | 10 | 0 | 39 | 0 | 0 | 36 | 0 | 3 | 0 | 0 | 0 | 0 | 0 | 0 | 0 | 79
Nc1ncnc2scc(-c3ccc(NC(=O)Cc4cc(F)ccc4F)cc3)c12.O=C(O)C(F)(F)F [SB-731254-M] | 0 | 0 | 11 | 1 | 34 | 80 | 0 | 0 | 0 | 0 | 0 | 0 | 0 | 25 | 89 | 90.1 | 28 | 29 | 0 | 97.8
Cn1cc(-c2ccc3c(c2)CCN3C(=O)Cc2cc(F)cc(C(F)(F)F)c2)c2c(N)ncnc21 [GSK2635225] | 1 | 0 | 0 | 0 | 0 | 22 | 3 | 0 | 0 | 0 | 8 | 10 | 30 | 13 | 19 | 0 | 0 | 13 | 22 | 88
O=C(O)C(F)(F)F.O=c1[nH]ccc2nc(N[C@@H]3CCNC3)nc(Nc3ccc4c(c3)S(=O)(=O)CC4)c12 [GSK2181306] | 57 | 2 | 99.9 | 99.5 | 98.6 | 36 | 88 | 89 | 18 | 0 | 0 | 29 | 0 | 0 | 70 | 0 | 8 | 20 | 97.4 | 99.7

Structure (SMILES) | %Inh [1] [%] | %Inh (TYRO3) [%] | %Inh (ULK1) [%] | %Inh (ULK2) [%] | %Inh (ULK3) [%] | %Inh (VEGFR2) [%] | %Inh (VPS34) [%] | %Inh (VRK2) [%] | %Inh (WEE1) [%] | %Inh (WEE2) [%] | %Inh (WNK1) [%] | %Inh (WNK2) [%] | %Inh (WNK3) [%] | %Inh (WNK4) [%] | %Inh (YANK1) [%] | %Inh (YANK2) [%] | %Inh (YANK3) [%] | %Inh (YES) [%] | %Inh (YSK1) [%] | %Inh (YSK4) [%]
Cc1ccc(O)cc1Nc1ccnc2cc(-c3ccc(CN4CCCCC4)o3)ccc12 [GW557777] | 0 | 59 | 0 | 0 | 0 | 93.6 | 0 | 0 | 5 | 0 | 0 | 0 | 0 | 0 | 10 | 0 | 0 | 99.8 | 0 | 13
Cn1cc(-c2cnc(N)c3c(-c4ccc5c(c4)CCN5C(=O)Cc4ccccc4)csc23)cn1 [GSK2593074] | 0 | 63 | 0 | 0 | 0 | 65 | 0 | 0 | 3 | 5 | 0 | 0 | 0 | 0 | 0 | 0 | 0 | 55 | 6 | 43
Cc1nn2c(=O)cc(N3CCO[C@H](C)C3)nc2n1Cc1cccc(Cl)c1Cl [GSK2373693] | 18 | 15 | 78 | 0 | 14 | 0 | 96.5 | 0 | 0 | 0 | 4 | 18 | 5 | 0 | 2 | 0 | 14 | 14 | 0 | 56
CS(=O)(=O)c1cccc(CNc2nc(Nc3ccc4c(c3)CCC(=O)N4)ncc2C(F)(F)F)c1 | 0 | 0 | 69 | 70 | 66 | 68 | 0 | 0 | 0 | 0 | 0 | 0 | 0 | 0 | 0 | 0 | 0 | 0 | 0 | 99
CC(=O)Nc1cn2nc(Oc3cccc(NC(=O)c4cccc(C(F)(F)F)c4)c3)ccc2n1 | 0 | 33 | 0 | 0 | 0 | 99.4 | 24 | 8 | 21 | 0 | 0 | 0 | 0 | 0 | 0 | 0 | 0 | 96.2 | 0 | 99.9
COC(=O)Nc1nc2ccc(Oc3ccc(NC(=O)Nc4cc(C(F)(F)F)ccc4F)cc3)cc2[nH]1.Cl [GW654607] | 1 | 66 | 15 | 0 | 58 | 92.3 | 0 | 0 | 31 | 0 | 25 | 27 | 26 | 15 | 21 | 0 | 100 | 48 | 25 | 97.2
Fc1cc(Cl)ccc1Nc1ccnc2cc(-c3ccc(CN4CCOCC4)o3)ccc12 [GW560109] | 29 | 83 | 15 | 8 | 34 | 82 | 0 | 27 | 0 | 0 | 10 | 4 | 1 | 8 | 8 | 21 | 24 | 84 | 0 | 71
COc1cc(Nc2nccc(N3CCC(NS(=O)(=O)c4ccc(NC(C)=O)cc4)CC3)n2)cc(OC)c1OC [GSK1379825] | 84 | 76 | 21 | 11 | 97.4 | 0 | 34 | 0 | 75 | 0 | 0 | 16 | 25 | 23 | 2 | 7 | 0 | 39 | 16 | 32
COC(=O)Nc1nc2ccc(Oc3ccc(CC(=O)Nc4cc(C(F)(F)F)ccc4F)cc3)cc2[nH]1 [GW680903] | 24 | 0 | 0 | 0 | 0 | 63 | 0 | 13 | 1 | 0 | 0 | 4 | 21 | 48 | 9 | 0 | 0 | 8 | 3 | 42
CC(C)c1nc(-c2cccc(NS(=O)(=O)c3c(F)cccc3F)c2)c(-c2ccnc(Nc3ccc(N4CCOCC4)nc3)n2)s1.Cl [GSK1723980] | 60 | 72 | 22 | 13 | 93.5 | 91 | 0 | 0 | 18 | 0 | 3 | 0 | 5 | 4 | 15 | 9 | 19 | 99.7 | 1 | 91.8
O=C(Nc1n[nH]c2cc(-c3cccs3)ccc12)C1CC1 [SB-731284] | 63 | 0 | 39 | 15 | 7 | 57 | 16 | 0 | 0 | 0 | 40 | 0 | 0 | 0 | 19 | 0 | 0 | 0 | 0 | 94
COc1cccc(NC(=O)NCCNc2ccnc(Nc3ccc(F)cc3)n2)c1 [GSK1379879] | 48 | 0 | 13 | 0 | 26 | 0 | 0 | 0 | 31 | 6 | 5 | 22 | 22 | 46 | 0 | 0 | 0 | 0 | 0 | 44
Cc1ccc(-c2ccc3occ(-c4ccc(S(C)=O)cc4)c3c2)nn1 (stereo not drawn) | 18 | 0 | 0 | 0 | 0 | 0 | 61 | 0 | 0 | 0 | 0 | 18 | 0 | 0 | 0 | 1 | 24 | 0 | 1 | 4
Cc1ccc(O)cc1Nc1ccnc2ccc(C(C)(C)C)cc12 [GW856805] | 38 | 15 | 56 | 30 | 51 | 54 | 51 | 20 | 9 | 18 | 38 | 0 | 21 | 0 | 29 | 4 | 45 | 76 | 1 | 48
Cc1cc(-c2ccnc(Nc3cccc(C#N)c3)n2)cc(C)c1O [GSK1440913] | 99.4 | 23 | 1 | 0 | 54 | 6 | 70 | 3 | 0 | 2 | 7 | 0 | 4 | 26 | 7 | 0 | 13 | 19 | 4 | 97
Cc1cc(-c2c(-c3ccc(F)cc3)ncn2CCCN2CCOCC2)nc(N)n1 [SB-222517] | 16 | 0 | 20 | 30 | 18 | 5 | 29 | 0 | 47 | 1 | 0 | 0 | 0 | 0 | 0 | 13 | 16 | 0 | 20 | 11
